{"source": "PubChem BioAssay (NCI)", "note": "About 83,000 compounds went through this panel and 20% of them were active in at least one assay; those are over-represented in the sample as a whole.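 Growth was measured after 48 h exposure to one concentration of compound in 96-well plates. Values under 10 count as active.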 Calls of active or inactive are those of the source.", "data": [{"tested_on": "HL-60(TB) leukemia", "assay": "NCI-60 one-dose screen, 48 h (100 = growth as untreated, 0 = no growth, -100 = all killed)", "settings": "10 µM unless noted", "values": [{"smiles": "CC#Cc1nc(Nc2cc(C)[nH]n2)c2ccccc2n1", "growth": "4.13% [100 µM] (active)"}, {"smiles": "COc1ccc(-c2ccc(-c3ccc(C(=N)N)nc3)s2)cc1", "growth": "-47.3% (active)"}, {"smiles": "CCCC(C)c1cc(Cc2cc(Cl)cc(Cl)c2O)c(O)c(Cc2cc(Cl)cc(Cl)c2O)c1", "note": "(stereo not given)", "growth": "4.98% (active)"}, {"smiles": "CCCN1C(=O)/C(=c2\\sc3n(c2=O)NC2C(N=3)N(CC)C(=O)N2CC)c2ccccc21", "note": "(stereo not given)", "growth": "-18.4% (active)"}, {"smiles": "O=C(O)c1ccc(-n2cc(CNc3ccc(C(F)(F)F)cc3)c(-c3ccccc3)n2)cc1", "growth": "89.2% (inactive)"}, {"smiles": "Fc1ccc2nc3c(cc2c1)CSc1nnc(-c2ccc[nH]c2=S)n1N3", "growth": "106% (inactive)"}, {"smiles": "Cc1cc(-c2ccc(N=Nc3c(C)nn(-c4ccc(S(=O)(=O)O)cc4)c3O)c(C)c2)ccc1N=Nc1ccc(O)c(C(=O)O)c1", "growth": "99% (inactive)"}, {"smiles": "O=C(CCCC(=O)Nc1ccc(-n2nnc3cc(Cl)c(Cl)cc32)cc1)Nc1ccc(-n2nnc3cc(Cl)c(Cl)cc32)cc1", "growth": "75.9% (inactive)"}, {"smiles": "C=C(C)[C@@H]1CC[C@]2(C(=O)O)CC[C@]3(C)[C@H](CC[C@@H]4[C@@]5(C)C[C@@H](CC#Cc6ccc(C(C)=O)s6)[C@H](O)C(C)(C)[C@@H]5CC[C@]43C)[C@@H]12", "growth": "54% (inactive)"}, {"smiles": "CCOC(=O)c1c(-c2ccc(C)cc2)c(C#N)c(=O)n(-c2cccc(C(F)(F)F)c2)c1N", "growth": "102% (inactive)"}, {"smiles": "COc1cc(-c2nn(-c3ccc(NC(=O)Nc4cc(C(F)(F)F)cc(C(F)(F)F)c4)cc3)cc2-c2ccncc2)ccc1Cl", "growth": "4.78% (active)"}, {"smiles": "CC(C)(C)c1ccc(/C=C/C(=O)Nc2ccc(O)cc2)cc1", "growth": "-12.6% (active)"}, {"smiles": "CN1C(=O)N(C)C2(c3ccccc3)N(CC(=O)Nc3ccccc3O)C(=O)NC12c1ccccc1", "note": "(stereo not given)", "growth": "98.9% (inactive)"}, {"smiles": "CCCC/C(=N\\N=C(N)N)c1ccc(F)cc1", "growth": "-30.9% (active)"}, {"smiles": "O=C1Nc2ccc(Br)cc2C1=O", "growth": "99.6% (inactive)"}, {"smiles": "CN1C(=O)/C(=C\\c2nc([P+](c3ccccc3)(c3ccccc3)c3ccccc3)c(N3CCOCC3)o2)SC1=S", "growth": "-15.1% (active)"}, {"smiles": "CCc1cccc(Sc2cc(C(=O)N3Cc4ccc(OCCN(C)C)cc4C3)ccc2O)c1", "growth": "50.3% (inactive)"}, {"smiles": "Cc1ccc(N(C(=O)CCc2c[nH]c3ccccc23)[C@H](C(=O)Nc2ccc(Cl)cc2)c2cccc([N+](=O)[O-])c2)cc1", "growth": "70.7% (inactive)"}, {"smiles": "CNC(=O)c1cc(Oc2ccc3nc(NC(=O)Nc4ccc(CN5CCOCC5)c(C(F)(F)F)c4)sc3c2)ccn1", "growth": "17.1% (inactive)"}, {"smiles": "O=C(CN1C(=O)/C(=C\\c2ccc(Cl)cc2)SC1=S)Nc1ncc(Cc2ccc(Cl)cc2)s1", "growth": "102% (inactive)"}, {"smiles": "Cc1c(C(=O)CCl)c(=O)n(-c2ccccc2)n1C", "growth": "56.9% (inactive)"}, {"smiles": "Cc1c(NCC(=O)Nc2nc3ccccc3[nH]2)c(=O)n(-c2ccccc2)n1C", "growth": "98.5% (inactive)"}, {"smiles": "CCC(=C(c1ccc(OCCCN(C)C)cc1)c1ccc(OCCCN(C)C)cc1)c1ccc(Cl)cc1", "growth": "-55.3% (active)"}, {"smiles": "O=C1OC(c2ccc(-c3ccccc3)cc2)=C/C1=C/C=C/c1ccccc1", "growth": "90.5% (inactive)"}, {"smiles": "Nc1cc(Cl)cc2cccnc12", "growth": "72.3% (inactive)"}, {"smiles": "COc1cc(NC2CCCCC2O)c2nc(-c3ccc(Cl)cc3)ccc2c1", "note": "(stereo not given)", "growth": "81.9% (inactive)"}, {"smiles": "O=c1c2ccccc2n(C[C@H]2CO2)c2ccccc12", "growth": "-44.5% (active)"}, {"smiles": "COc1ccc2nc(C)cc(Nc3ccccc3O)c2c1", "growth": "5.11% (active)"}, {"smiles": "C[C@]12CCc3nc(Nc4cccc(O)c4)sc3C1=CC[C@@H]1[C@@H]2CC[C@]2(C)/C(=N\\NC(N)=S)CC[C@@H]12", "growth": "10.9% (inactive)"}, {"smiles": "Cc1cc(=O)oc2cc(Oc3nc(-c4ccccc4)cn4c(-c5ccccc5)cnc34)ccc12", "growth": "85.2% (inactive)"}, {"smiles": "N#Cc1c(N2CCNCC2)nc2sc3cc(Cl)c(Cl)cc3n2c1=N", "growth": "89% (inactive)"}, {"smiles": "Clc1ccc2[nH]c3c(NCCCN4CCOCC4)ncnc3c2c1", "growth": "36.3% (inactive)"}, {"smiles": "Nc1nc(N)c(N=Nc2ccccc2)c(-c2ccccc2)n1", "growth": "71.4% (inactive)"}, {"smiles": "CSc1[nH]c2ncnc(N)c2c1C#N", "growth": "112% (inactive)"}, {"smiles": "COc1ccc(-c2cnc3ccccc3n2)cc1", "growth": "97% (inactive)"}, {"smiles": "N/C(=N\\C(N)=N\\c1nc2ccccc2s1)c1cccc(Cl)c1", "growth": "19.7% (inactive)"}, {"smiles": "COc1ccc2c3c(c4ccccc4cc13)C(=O)N(CCN(C)CCN)C2=O", "growth": "-58.1% (active)"}, {"smiles": "CCN(CC)CCN1C(=O)c2c(c3c4ccccc4[nH]c3c3ccc4ccccc4c23)C1=O", "growth": "-23.7% (active)"}, {"smiles": "C=CCNC(=O)c1ccc(OC)cc1", "growth": "87.7% (inactive)"}, {"smiles": "O=CNc1ccc2c(c1)Cc1cc([N+](=O)[O-])ccc1-2", "growth": "17.7% (inactive)"}]}]}
